Results filed as inconclusive are left out. Unmarked numbers belong to inactive results. Active and inactive are the calls of the source. Calls follow the shape of the dose curve; as a rule, active = well fitted curve in the direction sought with a large enough effect; inconclusive = small, poorly fitted or top-dose-only effect, or another doubt; inactive = no such curve, though single readings can be large; an effect the other way counts as inactive or inconclusive.

In one test the test system is MCC-13. The test is described as follows: qHTS assay to identify novel small-molecules to repurpose for Merkel cell carcinoma treatment (AID 1296009). Also: nearly all actives have a fitted effect of over 60% in size. The following applies: MCC and control cell lines, CellTiter-Glo viability, 72 h; series mostly up to 46 µM. Summed up: (§1)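 After compound transfer in DMSO, plates were kept 72 hr at 37 degree celsius. Luminescent ATP signal from CellTiter-Glo served as viability measure, normalized against DMSO and no-cell controls.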
(qHTS replaces the single test concentration by a dilution series.)

Another test concerns MCC-26. The description is as above. The settings on record: MCC and control cell lines, CellTiter-Glo viability, 72 h; series mostly up to 46 µM. Summed up:
as §1

A further test concerns MKL-1. Described as above. The settings on record: MCC and control cell lines, CellTiter-Glo viability, 72 h; series mostly up to 46 µM. Summed up: as §1
A general note: ATP-based viability assays read luminescence as a measure of living cells.

Another test relates to WaGa. The description is as above. The following applies: MCC and control cell lines, CellTiter-Glo viability, 72 h; series mostly up to 46 µM. An outline of the steps: as §1
In another test the test system is C33A. The test is described as follows: Primary qHTS to identify gynecologic anti-cancer compounds using libraries of approved drugs and bioactive compounds (AID 1345084). Also: nearly all actives have a fitted effect of over 55% in size. The following applies: Gynecologic cancer cell panel viability, ATPlite luminescence, 48 h; series mostly up to 57.5 µM. An outline of the steps: (§2)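 Cells, 1,000 per well, plated 16 h, then exposed 48 h at 37 C to compounds. Viability by ATPlite luminescence after 15 min at room temperature.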

The next test relates to CAOV3. Described as above. The following applies: Gynecologic cancer cell panel viability, ATPlite luminescence, 48 h; series mostly up to 57.5 µM. An outline of the steps: as §2
Another test concerns CASKI. The description is as above. The settings on record: Gynecologic cancer cell panel viability, ATPlite luminescence, 48 h; series mostly up to 57.5 µM. Summed up:
as §2

In another test the test system is Es-2. Described as above. The following applies: Gynecologic cancer cell panel viability, ATPlite luminescence, 48 h; series mostly up to 57.5 µM. Summed up: as §2
The next test has as its system HeLa. The test is described as above. The settings on record: Gynecologic cancer cell panel viability, ATPlite luminescence, 48 h; series mostly up to 57.5 µM. Summed up:
as §2

The subject of the next test is JEG-3. The test is described as above. The settings on record: Gynecologic cancer cell panel viability, ATPlite luminescence, 48 h; series mostly up to 57.5 µM. Summed up: as §2
The test system of a further test is Tov-21-G. The test is described as above. The settings on record: Gynecologic cancer cell panel viability, ATPlite luminescence, 48 h; series mostly up to 57.5 µM. Summed up: as §2
For a further test, the system named is Tov112D. Described as above. The settings on record: Gynecologic cancer cell panel viability, ATPlite luminescence, 48 h; series mostly up to 57.5 µM. An outline of the steps: as §2
Test [1] is described as follows: Drug repurposing screens with cells derived from glioblastoma tumor samples (AID 1345199). Also: nearly all actives have a fitted effect of over 40% in size. The settings on record: GBM patient neurospheres viability, ATP luminescence, 48 h. Summed up: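 Four patient lines of CD133+ GBM neurospheres were screened at several concentrations; hits were retested in those lines plus three slower-growing GBM lines, using 48-hour treatment and ATP-based viability.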

The test system of the next test is MKL-2. The test is described as follows: qHTS assay to identify novel small-molecules to repurpose for Merkel cell carcinoma treatment (AID 1296009). Also: nearly all actives have a fitted effect of over 60% in size. The following applies: MCC and control cell lines, CellTiter-Glo viability, 72 h; series mostly up to 46 µM. An outline of the steps: as §1
The test system of a further test is NIH3T3. The test is described as above. The following applies: MCC and control cell lines, CellTiter-Glo viability, 72 h; at 44.8 µM (top of the series) unless noted. Summed up: as §1
In a further test the test system is Hek293T. As to the kind of experiment: Primary qHTS to identify gynecologic anti-cancer compounds using libraries of approved drugs and bioactive compounds (AID 1345084). Also: nearly all actives have a fitted effect of over 55% in size. The settings on record: Gynecologic cancer cell panel viability, ATPlite luminescence, 48 h, control line for the selectivity index; series mostly up to 57.5 µM. An outline of the steps: as §2

The test system of a further test is OV90. Described as above. The settings on record: Gynecologic cancer cell panel viability, ATPlite luminescence, 48 h; series mostly up to 57.5 µM. Summed up: as §2
The test system of the next test is PA-1. Described as above. The following applies: Gynecologic cancer cell panel viability, ATPlite luminescence, 48 h; series mostly up to 57.5 µM. An outline of the steps: as §2
The next test deals with SKOV3. Described as above. The following applies: Gynecologic cancer cell panel viability, ATPlite luminescence, 48 h; series mostly up to 57.5 µM. An outline of the steps:
as §2

A further test concerns UISO. The test is described as follows: qHTS assay to identify novel small-molecules to repurpose for Merkel cell carcinoma treatment (AID 1296009). Also: nearly all actives have a fitted effect of over 60% in size. The following applies: MCC and control cell lines, CellTiter-Glo viability, 72 h; series mostly up to 46 µM. An outline of the steps: as §1
[2] abbreviates: at 46.1 µM (top of the series), tumour line C.
The mark [3] stands for this setting: at 45.9 µM (top of the series), tumour line B.
Where [4] appears, read: at 45.9 µM (top of the series), tumour line D.
Setting [5] is: at 46 µM (top of the series), tumour line A.
% is scaled to controls: 0 for no effect and ±100 for the full control effect; potency is read from the fitted curve at half-maximal effect.

For `OCc1cc(C(O)CNCCCCCCOCCCCc2ccccc2)ccc1O` (centres undefined), the Potency result with MCC-13, with MCC-26, in the test on MKL-1, with WaGa, in the test on C33A and in the test on CASKI was “inactive” in each case. In addition, the Potency entry in the test with Es-2, in the test on HeLa, with JEG-3, in the test on Tov-21-G and in the test with Tov112D was “inactive” in each case. In addition, the Potency in the test with CAOV3 is 22.4 µM (active); in test [1] (tumour line A), 7.08 µM (active); in test [1] (tumour line B), 20 µM (active); in [1] (tumour line D) it was 20 µM (active). In test [1] (setting [2]), the activity, negative = cell killing was 2.29%.

As to `Cc1cc(C(C#N)c2ccc(Cl)cc2)c(Cl)cc1NC(=O)c1cc(I)cc(I)c1O` (centres undefined), the Potency result in the test on MCC-13, in the test with MKL-1, in the test on MKL-2, in the test with C33A, with CAOV3 and in the test on CASKI was “inactive” throughout. In addition, the Potency entry with Es-2, in the test on HeLa, in the test on Hek293T, in the test on JEG-3, in the test on OV90 and with PA-1 was “inactive” throughout. Also, the Potency result with SKOV3, with Tov-21-G and with Tov112D was “inactive” throughout. Further, the molecule was called inactive with NIH3T3. Also, the Potency with WaGa was 10.6 µM (active).

Take `CCCCCCCCCCCCCCCC(=O)NCCO`: the Potency result with MCC-13, in the test on MCC-26, in the test with MKL-1, in the test with MKL-2, with UISO and in the test with WaGa was “inactive” in each case. Also, the Potency result in the test with C33A, in the test on CASKI, in the test on Es-2, with HeLa, in the test with Hek293T and in the test on JEG-3 was “inactive” in each case. In addition, the Potency result in the test with OV90, in the test with PA-1, with Tov-21-G and in the test with Tov112D was “inactive” each time. Besides, the activity, negative = cell killing in test [1] (setting [3]) was 0.41%; in test [1] (setting [4]) it was -8.68%; in test [1] (setting [5]), -19.5%; in test [1] (setting [2]), -10.8%.

For the molecule `CN(C)CCC=C1c2ccccc2CCc2ccccc21`, the Potency entry in the test on MCC-13, in the test on MCC-26, in the test with MKL-1, in the test on UISO, in the test with C33A and in the test on CASKI was “inactive” each time. Besides, the Potency result in the test on Es-2, in the test on HeLa, with JEG-3, with PA-1, in the test with SKOV3 and in the test on Tov-21-G was “inactive” each time. For the same molecule, the Potency entry with Tov112D is “inactive”.

Regarding `COc1ccc2cc1Oc1cc3c(cc1OC)CC[N+](C)(C)[C@H]3Cc1ccc(cc1)Oc1c(OC)c(OC)cc3c1[C@@H](C2)[N+](C)(C)CC3`, the Potency result in the test with MCC-13, in the test on MKL-1, in the test with MKL-2, with UISO, in the test on WaGa and in the test on C33A was “inactive” each time. For the same molecule, the Potency entry in the test with CAOV3, in the test on CASKI, in the test with Es-2, in the test with HeLa, in the test with Hek293T and in the test on JEG-3 was “inactive” in each case. Also, the Potency result in the test with OV90, in the test on PA-1, with SKOV3, with Tov-21-G and in the test with Tov112D was “inactive” each time. The result with NIH3T3 was inactive. Besides, the activity, negative = cell killing in [1] (setting [3]) is -14.8%; in [1] (setting [4]), -5.75%; in [1] (setting [2]), -3.48%.

With `NCC(=O)CCC(=O)O`, the Potency result in the test with MCC-13, with MKL-1, with MKL-2, in the test with UISO, with WaGa and in the test with C33A was “inactive” each time. Besides, the Potency entry with CAOV3, in the test on CASKI, with Es-2, in the test on HeLa, with Hek293T and in the test on JEG-3 was “inactive” throughout. In addition, the Potency entry with OV90, in the test on PA-1, in the test on SKOV3, in the test on Tov-21-G and in the test with Tov112D was “inactive” in each case. In addition, in the test on NIH3T3, the call was inactive. Further, the activity, negative = cell killing in [1] (setting [3]) was -16.2%; in test [1] (setting [4]) it was -11%; in test [1] (setting [5]), -11%; in test [1] (setting [2]) it was -6.71%.
